# Source: PubChem BioAssay (EPA / NIEHS)
# Where “and” joins values, the source holds several entries; their conditions need not be identical. Identical values can stand only once. Some structures have more than one record in an assay (separate samples or runs), and their calls can disagree. Calls of active or inactive are those of the source. The calls were made as follows: active = hit-call score of the fitted dose curve at least 0.9, where 1 is the maximum; inactive = score below 0.9.
# Target: Paired box protein Pax-6 (Homo sapiens) (UniProt P26367)
# Assay: ATG_Pax6_CIS: Attagene CIS-FACTORIAL HepG2 Assay for human Paired Box 6 (PAX6) (AID 2282956)
# Conditions: HepG2 CIS-FACTORIAL PAX6 reporter transcription, RNA readout; actives raise or lower the signal
# Method: ATG_CIS is a cell-based, multiplexed-readout assay that uses HepG2, a human liver cell line, with measurements taken at 24 hours after chemical dosing in a 24-well plate.ATG_Pax6_CIS is one of 52 assay component(s) measured or calculated from the ATG_CIS assay. It is designed to make measurements of mRNA induction, a form of inducible reporter, as detected with fluorescence intensity signals by Reverse transcription polymerase chain reaction (RT-PCR) and Capillary electrophoresis technology.Data from the assay component ATG_Pax6_CIS was analyzed into 1 assay endpoint. This assay endpoint, ATG_Pax6_CIS, was analyzed with bidirectional fitting relative to DMSO as the negative control and baseline of activity. Using a type of inducible reporter, measures of mRNA for gain or loss-of-signal activity can be used to understand the reporter gene at the transcription factor-level as they relate to the gene PAX6. Furthermore, this assay endpoint can be referred to as a primary readout, because this assay has produced multiple assay endpoints where this one serves a reporter gene function. To generalize the intended target to other relatable targets, this assay endpoint is annotated to the dna binding intended target family, where the subfamily is paired box protein.
# Human liver HepG2 cells are transiently transfected with multiple reporter transcription units (MRTUs) in 6-well plates using FuGene 6 reagent (Roche; 3 ml FuGene/1 mg DNA). The MRTU constructs are regulated by a cis-regulating element (promoter). […] A major difference between the CIS and TRANS system is that in CIS activities of endogenous TFs are measured, whereas the TRANS assay evaluates changes in activities of exogenous, chimeric NR-Gal4 proteins. […] At the end of 24 hour incubation, total RNA was isolated using TriZol reagent (Invitrogen). The isolated RNA is then reverse-transcribed using oligo(dT) primer and Mo-MLV reverse transcriptase (Invitrogen) with DNAse I (Ambion) treatment for 30 min. The one-tenth of the produced cDNA was amplified by PCR using Taq DNA polymerase (Invitrogen) and two reporter sequence-specific primers. The PCR products were fluorescently labeled by primer extension with 6-arboxyfluorescein (6-FAM) 5'-labeled reporter sequence-specific primer (2 min at 95 C, 20 s at 68 C and 10 min at 72 C) and these products were digested with 5U of HpaI (New England Biolabs) for 2h at 37 C. The fragments were purified using Qiaquick PCR columns (Qiagen), analyzed on an ABI 3130xL genetic analyzer (Applied Biosystems) with peak positions identified by using a set of X-rhodamine (ROX)-labeled MapMarker1000 molecular weight standards (BioVentures). The raw capillary electrophoresis data was processed using Attagraph software (Attagene).
# Paired box protein Pax-6 (Homo sapiens), sequence (P26367 whole entry, looked up): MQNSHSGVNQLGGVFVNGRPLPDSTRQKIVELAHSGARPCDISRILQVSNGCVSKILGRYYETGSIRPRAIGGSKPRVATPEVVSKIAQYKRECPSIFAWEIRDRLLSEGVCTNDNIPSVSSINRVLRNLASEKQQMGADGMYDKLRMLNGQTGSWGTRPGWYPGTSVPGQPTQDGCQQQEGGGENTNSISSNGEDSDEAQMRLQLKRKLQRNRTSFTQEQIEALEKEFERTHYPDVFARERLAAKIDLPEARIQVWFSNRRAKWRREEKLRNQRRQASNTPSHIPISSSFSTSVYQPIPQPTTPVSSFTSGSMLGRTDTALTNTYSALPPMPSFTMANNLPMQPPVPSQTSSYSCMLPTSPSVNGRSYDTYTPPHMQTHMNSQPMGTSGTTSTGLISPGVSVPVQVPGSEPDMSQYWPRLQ
Structure (SMILES),outcome,AC50
CCCCCCCCCC=CCC1CC(=O)OC1=O (stereo not given),inactive,
c1ccc2c(c1)CCC2,inactive,
Clc1ccc(Nc2nnc(Cc3ccncc3)c3ccccc23)cc1,,27 µM (active)
Brc1cc(Br)c(Oc2c(Br)cc(Br)c(Br)c2Br)cc1Br,inactive,
CCOCCOCC,inactive,
OCC(CO)(CBr)CBr,inactive,
O=C(F)C(F)(F)C(F)(F)C(F)(F)C(F)F,inactive,
CCN(CCC#N)c1ccccc1,inactive,
Cc1[nH]nc2c1N=C(c1ccccc1Cl)c1cc([N+](=O)[O-])ccc1N2,inactive,
CC[N+](CC)(CC)Cc1ccccc1,inactive,
c1ccc(CNc2ncnc3c2ncn3C2CCCCO2)cc1 (stereo not given),inactive,
NCc1cccc(CN)c1,inactive,
C=CC(C)(CCC=C(C)C)OC(C)=O (stereo not given),inactive,
O=C(NO)c1ccccc1,inactive,
Oc1c(Cl)ccc(Cl)c1Cl,inactive,
CCc1ccccc1O,inactive,
Cn1sccc1=O,,159 µM (active)
CCOC(C)=O,inactive,
Cc1ccccc1OCC(=O)O,inactive,
O=CC(F)(F)C(F)(F)C(F)(F)C(F)F,inactive,

Structure (SMILES),outcome,AC50
CCC(=O)O,inactive,
CCOC(OCC)C(=O)c1ccccc1,inactive,
CCCCc1oc2ccccc2c1C(=O)c1cc(I)c(OCCN(CC)CC)c(I)c1,,20.2 µM (active)
O=C1c2ccccc2C(=O)c2c(O)c(O)cc(O)c21,inactive,
C=CC(=O)OCCN(CC)CC,,58.9 µM (active)
O=C(Nc1cccc([N+](=O)[O-])c1)c1cc2ccccc2cc1O,inactive,
Cc1cc(Cc2cc(C)cc(C(C)(C)C)c2O)c(O)c(C(C)(C)C)c1,inactive,
C[C@]12CC[C@@H]3c4ccc(O)cc4CC[C@H]3[C@@H]1C[C@@H](O)[C@@H]2O,inactive,
CCCCCCCC(OC)OC,inactive,
FCOC(C(F)(F)F)C(F)(F)F,inactive,
CC(C)(C)c1ccc(O)c(O)c1,inactive,99.1 µM (active) and 57.3 µM (active)
CCCCCCCCCCCC(=O)NCCCN(C)C,,19.6 µM (active)
CCCCCCCCCCCCCC[n+]1ccccc1,,11.1 µM (active)
CCN(CC)CC,inactive,
CCc1cccc(CC)c1NC(=O)C(=O)O,inactive,
CC(=O)Nc1ccc(O)cc1,inactive,
Cc1ccccc1C(OCCN(C)C)c1ccccc1 (stereo not given),inactive,
Oc1c(Cl)cc(Cl)cc1Sc1cc(Cl)cc(Cl)c1O,inactive,
COC(=O)CC(C(C)=O)C(=O)OC (stereo not given),inactive,
